# PubChem BioAssay (Tox21)
# Inconclusive results are not listed. Entries that show only a call come without a potency. Some structures have more than one record in an assay (separate samples or runs), and their calls can disagree. Active and inactive are the calls of the source. Unless noted, calls follow the shape of the dose curve; as a rule, active = well fitted curve in the direction sought with a large enough effect in the repeat runs; inconclusive = weak or mixed curves; inactive = no such curve, though single readings can be large; an effect the other way counts as inactive or inconclusive.
# How the values were obtained:
# [1] = qHTS assay to identify small molecule antagonists of the glucocorticoid receptor (GR) signaling pathway - cell viability counter screen (AID 720693); also: nearly all actives have a fitted effect of over 55% in size
# [2] = qHTS assay for identifying genotoxic compounds that show differential cytotoxicity against isogenic chicken DT40 cell lines with known DNA damage response pathways - wild type cell line (AID 743012); also: nearly all actives have a fitted effect of over 60% in size; also: potency is read from the fitted curve at half-maximal effect
# In short: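 Using parental DT40 (300 cells/well), compounds delivered in DMSO incubate 40 h at 37 C/5% CO2. CellTiter-Glo reagent then stands 30 min at room temperature, and luminescence gives cell viability.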
# [3] = qHTS assay for identifying genotoxic compounds that show differential cytotoxicity against isogenic chicken DT40 cell lines with known DNA damage response pathways - Rev3 mutant cell line (AID 743014); also: nearly all actives have a fitted effect of over 55% in size; also: potency is read from the fitted curve at half-maximal effect
# [4] = qHTS assay for identifying genotoxic compounds that show differential cytotoxicity against isogenic chicken DT40 cell lines with known DNA damage response pathways - Rad54/Ku70 mutant cell line (AID 743015); also: nearly all actives have a fitted effect of over 60% in size; also: potency is read from the fitted curve at half-maximal effect
# [5] = qHTS assay to identify small molecule antagonists of the androgen receptor (AR) signaling pathway - cell viability counter screen (AID 743033; also: nearly all actives have a fitted effect of over 45% in size)
# [6] = qHTS assay to identify small molecule antagonists of the androgen receptor (AR) signaling pathway using the MDA cell line - cell viability counter screen (AID 743041; also: nearly all actives have a fitted effect of over 45% in size)
# In short: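 R1881-driven MDA-kb2 AR-luc cells, 3,000/well, were dosed with library compounds for 16 h; cell health came from CellTiter-Fluor fluorescence in the reporter wells.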
# [7] = qHTS assay to identify small molecule antagonists of the thyroid receptor (TR) signaling pathway - cell viability counter screen (AID 743064); also: nearly all actives have a fitted effect of over 50% in size; also: potency is read from the fitted curve at half-maximal effect
# In short: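 Fluorescence from CellTiter-Fluor, added after 23.5 h exposure at 37 °C, reported viability of GH3.TRE-Luc cells co-treated with compound and 1 nM T3. Measured in the same wells as the luciferase TR readout.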
# [8] = qHTS assay to identify small molecule antagonists of the thyroid receptor (TR) signaling pathway (AID 743065); also: series mostly up to about 70 µM; nearly all actives have a fitted effect of over 55% in size
# In short: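 Antagonism measured as loss of luciferase signal in GH3 cells stably carrying a TRE-luciferase reporter, co-treated with compound and T3 (1 nM final) for 23.5 h at 37 C. Viability was read in the same well by CellTiter-Fluor.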
# [9] = qHTS assay to identify small molecule antagonists of the estrogen receptor alpha (ER-alpha) signaling pathway - cell viability counter screen (AID 743074; calls by dose curve;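 also: HEK293 cells carrying ER-alpha-UAS-bla reporter stimulated with 17beta-estradiol; nearly all actives have a fitted effect of over 45% in size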)
# [10] = qHTS assay to identify small molecule antagonists of the estrogen receptor alpha (ER-alpha) signaling pathway using the BG1 cell line - cell viability counter screen (AID 743081);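 also: compound given together with 17beta-estradiol as the ER stimulus; series mostly up to about 70 µM; nearly all actives have a fitted effect of over 45% in size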
# [11] = molecular target: Aromatase (Homo sapiens) (UniProt P11511); experiment: qHTS assay to identify aromatase inhibitors (AID 743083); also: series mostly up to about 70 µM; nearly all actives have a fitted effect of over 55% in size
# [12] = molecular target: Androgen receptor (Homo sapiens) (UniProt P10275); experiment: qHTS assay to identify small molecule antagonists of the androgen receptor (AR) signaling pathway (AID 743035; active = well fitted inhibition curve with a large enough effect in the signal ratio in the repeat runs, not every such curve was filed as active; the % refers to the signal ratio)
# In short: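 Using qHTS, AR-UAS-bla GripTite HEK293 cells received compound, then R1881, and were cultured 16 h at 37C/5% CO2 before a 2 h room-temperature LiveBLAzer B/G FRET substrate step and fluorescence measurement.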
# [13] = molecular target: Androgen receptor (Homo sapiens) (UniProt P10275); experiment: qHTS assay to identify small molecule agonists of the androgen receptor (AR) signaling pathway (AID 743036; active = well fitted activation curve with a large enough effect in the signal ratio in the repeat runs, with a control signal flat, not every such curve was filed as active; the % refers to the signal ratio)
# In short: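 Fluorescence from a beta-lactamase FRET substrate served as read-out in AR-UAS-bla GripTite HEK293 cells. Cells were treated with DMSO-dissolved compounds for 16 h at 37C, then with LiveBLAzer B/G substrate for 2 h at room temperature.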
# [14] = molecular target: Androgen receptor (Homo sapiens) (UniProt P10275); experiment: qHTS assay to identify small molecule agonists of the androgen receptor (AR) signaling pathway using the MDA cell line (AID 743040; also: nearly all actives have a fitted effect of over 20% in size)
# In short: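 After a 5 h incubation at 37C and 0% CO2, MDA-kb2 reporter cells were dosed with compounds in DMSO and kept 16 h under the same conditions. Luciferase activity was then read as luminescence with ONE-Glo.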
# [15] = molecular target: Androgen receptor (Homo sapiens) (UniProt P10275); experiment: qHTS assay to identify small molecule antagonists of the androgen receptor (AR) signaling pathway using the MDA cell line (AID 743042; also: nearly all actives have a fitted effect of over 55% in size)
# In short: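 Antagonist mode: compounds plus R1881 agonist added to MDA-kb2 AR-luc cells, incubated 16 h at 37C. Luciferase reporter luminescence quantified, with multiplexed CellTiter-Fluor readout for cell viability.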
# [16] = tested on: thyroid hormone receptor (rat, GH3 cells); experiment: qHTS assay to identify small molecule agonists of the thyroid receptor (TR) signaling pathway (AID 743066; calls by dose curve)
# [17] = molecular target: Estrogen receptor (Homo sapiens) (UniProt P03372); experiment: qHTS assay to identify small molecule antagonists of the estrogen receptor alpha (ER-alpha) signaling pathway (AID 743069; active = well fitted curve in the direction sought with a large enough effect in the signal ratio in the repeat runs, not every such curve was filed as active; the % refers to the signal ratio)
# In short: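 Compound effects are measured against 17beta-estradiol stimulation in HEK293 cells with a UAS-controlled beta-lactamase reporter for ER-alpha. Exposure lasts 18 hr at 37C; LiveBLAzer B/G FRET substrate follows for 2 hr at room temperature.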
# [18] = molecular target: Estrogen receptor (Homo sapiens) (UniProt P03372); experiment: qHTS assay to identify small molecule agonists of the estrogen receptor alpha (ER-alpha) signaling pathway (AID 743075; calls by dose curve)
# [19] = qHTS assay to identify small molecule antagonists of the estrogen receptor alpha (ER-alpha) signaling pathway using the BG1 cell line (AID 743080; calls by dose curve;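 also: BG1 cells stimulated with 17beta-estradiol alongside compound; nearly all actives have a fitted effect of over 25% in size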; also: potency is read from the fitted curve at half-maximal effect)
# In short: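 Luciferase inhibition measured with ONE-Glo after 30 min at RT in BG1Luc4E2 cells given test compounds and 17beta-estradiol for 21.5 h at 37 C; CellTiter-Fluor viability read in the same wells beforehand.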
# [20] = molecular target: Estrogen receptor (Homo sapiens) (UniProt P03372); experiment: qHTS assay to identify small molecule agonists of the estrogen receptor alpha (ER-alpha) signaling pathway using the BG1 cell line (AID 743079); also: nearly all actives have a fitted effect of over 20% in size
# Sequence of Estrogen receptor (Homo sapiens) (P03372 whole entry, looked up): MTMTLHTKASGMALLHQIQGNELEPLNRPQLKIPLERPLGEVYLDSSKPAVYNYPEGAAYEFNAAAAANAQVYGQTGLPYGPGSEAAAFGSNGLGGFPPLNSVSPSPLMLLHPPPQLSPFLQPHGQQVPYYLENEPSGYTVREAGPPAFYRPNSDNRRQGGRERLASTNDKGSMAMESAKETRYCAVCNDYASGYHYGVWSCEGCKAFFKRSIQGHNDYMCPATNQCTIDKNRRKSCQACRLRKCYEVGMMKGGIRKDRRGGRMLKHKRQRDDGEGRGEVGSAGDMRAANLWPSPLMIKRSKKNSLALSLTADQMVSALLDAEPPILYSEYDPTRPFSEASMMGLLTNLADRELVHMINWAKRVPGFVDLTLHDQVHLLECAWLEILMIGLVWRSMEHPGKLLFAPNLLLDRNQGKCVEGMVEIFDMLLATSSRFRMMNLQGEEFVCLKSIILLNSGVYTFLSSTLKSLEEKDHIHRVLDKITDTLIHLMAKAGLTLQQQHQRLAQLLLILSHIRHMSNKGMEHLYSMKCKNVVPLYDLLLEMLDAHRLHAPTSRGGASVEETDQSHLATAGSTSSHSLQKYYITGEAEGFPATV
# Sequence of Androgen receptor (Homo sapiens) (P10275 whole entry, looked up): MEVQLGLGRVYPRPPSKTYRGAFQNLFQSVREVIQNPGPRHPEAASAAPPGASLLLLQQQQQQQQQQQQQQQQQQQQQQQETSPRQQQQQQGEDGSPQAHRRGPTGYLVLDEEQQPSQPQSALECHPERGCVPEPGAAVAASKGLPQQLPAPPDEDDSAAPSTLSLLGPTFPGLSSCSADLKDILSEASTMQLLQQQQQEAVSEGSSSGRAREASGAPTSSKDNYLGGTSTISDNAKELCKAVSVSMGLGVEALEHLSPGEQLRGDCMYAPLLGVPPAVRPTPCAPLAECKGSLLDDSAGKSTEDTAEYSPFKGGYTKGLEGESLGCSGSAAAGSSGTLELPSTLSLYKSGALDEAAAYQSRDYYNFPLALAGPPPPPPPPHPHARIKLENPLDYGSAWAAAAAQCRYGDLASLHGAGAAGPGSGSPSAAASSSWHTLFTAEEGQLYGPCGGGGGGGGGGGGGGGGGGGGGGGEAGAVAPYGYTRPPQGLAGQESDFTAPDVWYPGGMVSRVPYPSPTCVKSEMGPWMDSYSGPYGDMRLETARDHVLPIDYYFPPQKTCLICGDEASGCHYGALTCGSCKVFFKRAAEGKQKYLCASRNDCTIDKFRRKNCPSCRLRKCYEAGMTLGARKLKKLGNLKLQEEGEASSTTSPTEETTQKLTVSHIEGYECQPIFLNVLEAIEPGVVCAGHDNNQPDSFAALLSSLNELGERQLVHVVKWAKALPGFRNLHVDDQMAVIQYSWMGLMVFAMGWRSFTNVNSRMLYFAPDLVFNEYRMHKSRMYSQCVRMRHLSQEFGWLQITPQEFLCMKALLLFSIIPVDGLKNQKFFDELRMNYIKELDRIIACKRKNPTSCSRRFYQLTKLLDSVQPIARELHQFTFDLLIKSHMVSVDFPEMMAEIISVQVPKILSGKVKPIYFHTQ
# Sequence of Aromatase (Homo sapiens) (P11511 whole entry, looked up): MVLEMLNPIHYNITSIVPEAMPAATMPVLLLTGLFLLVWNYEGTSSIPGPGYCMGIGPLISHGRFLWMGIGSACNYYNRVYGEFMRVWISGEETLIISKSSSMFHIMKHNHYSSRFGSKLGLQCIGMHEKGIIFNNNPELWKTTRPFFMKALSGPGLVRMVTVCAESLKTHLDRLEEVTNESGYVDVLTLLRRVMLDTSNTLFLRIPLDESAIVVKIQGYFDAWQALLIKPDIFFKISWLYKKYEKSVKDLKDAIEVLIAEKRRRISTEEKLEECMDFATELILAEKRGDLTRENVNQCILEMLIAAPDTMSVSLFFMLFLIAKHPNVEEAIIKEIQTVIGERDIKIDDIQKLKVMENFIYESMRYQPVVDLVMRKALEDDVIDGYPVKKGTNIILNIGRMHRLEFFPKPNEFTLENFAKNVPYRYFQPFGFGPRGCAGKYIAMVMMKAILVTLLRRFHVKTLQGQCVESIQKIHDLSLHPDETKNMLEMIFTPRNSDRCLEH
SMILES,outcome [1],Potency [2],Potency [3],Potency [4],Potency [5],Potency [6],Potency [7],Potency [8],outcome [9],outcome [10],Potency [11],Potency [12],outcome [13],outcome [14],Potency [15],outcome [16],outcome [17],outcome [18],Potency [19],Potency [20]
OCCCCC(O)CO (stereo not given),inactive,inactive,inactive,inactive,inactive,inactive,inactive,inactive,inactive,inactive,inactive,,,,,,,,,
C=COCCOCCOCCOC=C,inactive,inactive,inactive,,inactive,inactive,inactive,inactive,inactive,inactive,inactive,inactive,inactive,inactive,inactive,inactive,,,,
COc1ccc(Br)c(C)c1,inactive,inactive,inactive,inactive,inactive,inactive,,inactive,inactive,inactive,inactive,,,,,inactive,,,,
CCCCCCOc1ccccc1C(N)=O,inactive,23.7 µM (active),21.1 µM (active),21.1 µM (active),,,inactive,,inactive,inactive,inactive,,,,,inactive,inactive,inactive,33.5 µM (active),
CC1=C(C(=O)O)N2C(=O)[C@@H](NC(=O)[C@H](N)c3ccc(O)cc3)[C@H]2SC1,inactive,inactive,inactive,inactive,inactive,inactive,,,inactive,inactive,inactive,,,,,,,,,
CCC(C)NC(N)=O (stereo not given),inactive,inactive,,inactive,inactive,inactive,inactive,inactive,inactive,inactive,inactive,inactive,inactive,inactive,inactive,inactive,inactive,inactive,inactive,inactive
CC(C)CC(C)CC(C)CC(C)COC(=O)c1ccccc1C(=O)OCC(C)CC(C)CC(C)CC(C)C (stereo not given),inactive,inactive,25.3 µM (active),,inactive,inactive,inactive,inactive,inactive,inactive,inactive,,,,,inactive,,,,
Cc1ccc(C=O)cc1C,inactive,inactive,inactive,inactive,inactive,,inactive,,inactive,inactive,inactive,,,,,,inactive,inactive,inactive,inactive
CCCCNC1CC(C)(C)NC(C)(C)C1,inactive,inactive,48.6 µM (active),,inactive,inactive,,,inactive,,inactive,,,,,inactive,inactive,inactive,inactive,inactive
Cc1ccccc1OCC(O)CO (stereo not given),inactive,inactive,inactive,inactive,inactive,inactive,,inactive,,inactive,inactive,,,,,inactive,,,,
CC(C)=CCOC(=O)c1ccccc1,inactive,inactive,inactive,inactive,inactive,inactive,,inactive,inactive,inactive,,,,,,inactive,,,,
O=C(O)c1ccc(Cl)cc1Cl,inactive,inactive,inactive,inactive,inactive,inactive,,inactive,inactive,inactive,inactive,,,,,inactive,inactive,inactive,inactive,
N[C@@H](COP(=O)(O)O)C(=O)O,inactive,inactive,inactive,inactive,inactive,,inactive,inactive,inactive,inactive,inactive,,,,,inactive,,,,
Cc1ccc(S(=O)(=O)O)c(C)c1,inactive,inactive,inactive,inactive,inactive,inactive,inactive,,inactive,inactive,inactive,,,,,,inactive,inactive,inactive,inactive
O=P(O)(O)OP(=O)(O)O,inactive,inactive,inactive,11.9 µM (active) and inactive,inactive,inactive,inactive,,inactive,inactive,,,,,,,,,,
C[C@H](CCC(=O)O)[C@H]1CC[C@H]2[C@@H]3C(=O)C[C@@H]4CC(=O)CC[C@]4(C)[C@H]3CC(=O)[C@]12C,inactive,inactive,inactive,,inactive,,,,inactive,inactive,inactive,,,,,inactive,inactive,inactive,inactive,inactive
Nc1cccc(O)c1,inactive,inactive,inactive,,inactive,inactive,inactive,inactive,,inactive,inactive,,,,,inactive,inactive,inactive,inactive,
COc1ccc(S(=O)(=O)N2c3ccc(Cl)cc3[C@@](O)(c3ccccc3Cl)[C@H]2C(=O)N2CCC[C@@H]2C(N)=O)cc1OC,inactive,inactive,inactive,,inactive,inactive,inactive,inactive,inactive,inactive,inactive,,,,,inactive,inactive,inactive,inactive,inactive
CN1CCN(CC(=O)N2c3ccccc3C(=O)Nc3cccnc32)CC1,inactive,inactive,inactive,inactive,,inactive,,,inactive,inactive,inactive,,,,,,inactive,inactive,inactive,inactive
COc1ccc2c(c1OC)C(=O)O[C@@H]2[C@H]1c2c(cc3c(c2OC)OCO3)CCN1C,inactive,inactive,,inactive,inactive,inactive,11.9 µM (active),,inactive,,,,,,,,,,,
Cc1ccccc1N=O,inactive,inactive,,inactive,inactive,inactive,inactive,inactive,inactive,inactive,,,,,,inactive,,,,
